Statin myotox sup: protects C2C12 myotubes from simvastatin toxicity. ATP luminescence, 48 h; scaled: DMSO 0, geranylgeraniol control 100. rescue of ATP level, % at 7.49 µM. 330,000 tested, 0.78% active;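 active = mean ATP rescue above about 67%, or every replicate alone reaching that limit, limit read from the data, passing the limit was not always enough; inconclusive = no clear call, values can overlap the other calls; inactive = mean under the limit and some replicate under it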;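 note: myotubes were challenged with 10 µM simvastatin during compound exposure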
esBAF inh: inhibitors of esBAF chromatin remodeling in mouse ES cells; Bmi1-luciferase knock-in reporter, 24 h; 100% = twice the neutral-well signal; reporter increase, % at 12.5 µM; 350,000 tested, 2% active; AID 602393; in the data active = activation above about 40%; inconclusive = no clear call, values can overlap the other calls;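 note: 0% = median of the plate's neutral control wells and 100% = double that signal; a rise in the Bmi1 reporter signal indicates esBAF inhibition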
Wnt act: activates Wnt/beta-catenin signaling in a reporter cell assay. activator, plate reader. activation, % at 9.35 µM. 300,000 tested, 1.2% active. AID 743398; in the data active = activation above about 30%, passing the limit was not always enough; inconclusive = no clear call, values can overlap the other calls;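 note: 0% = neutral control wells and 100% = positive control wells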
MITF act: MITF TRPM1 promoter activation in melanoma cells. SK-MEL-5 TRPM1-promoter luciferase, 24 h; % of positive control, neutral wells = 0. activation, % at 12.5 µM. 300,000 tested, 0.75% active. AID 588334;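 active = mean activation of at least 80% with every replicate also reaching 80%; inconclusive = mean reaches 80% but some replicate falls short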;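 note: 0% = neutral control wells and 100% = parthenolide positive control wells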
Ring1 derepress: esBAF inhibition confirmed by Ring1 de-repression | mouse ESC E14, Ring1 mRNA RT-qPCR fold change | fold change at 33 µM | shares compounds with esBAF inh | 550 tested, under 10 active | AID 743176;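 active = Ring1 gene expression raised more than 2-fold over untreated cells in both replicates at either tested dose; inconclusive = only one replicate above 2-fold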;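 note: Ring1 transcript normalised to actin housekeeping signal by TaqMan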
esBAF Fgf4 qPCR: esBAF inhibition confirmed by Fgf4 repression | shares compounds with esBAF inh | mouse ESC E14, Fgf4 mRNA qPCR fold change; active compounds read low | Fgf4 expression fold change at 33 µM | 550 tested, 4% active | AID 743177;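 active = Fgf4 expression under 0.8 fold of control in both repeat measurements at one or both tested doses; inconclusive = under 0.8 fold in just a single repeat measurement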;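 note: Fgf4 transcript normalised to actin in duplex TaqMan qPCR; cells exposed to compound for 24 h before lysis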
esBAF Bmi1 qPCR: esBAF inhibition confirmed by Bmi1 de-repression | mouse ESE14 ES cells, Bmi1 mRNA qPCR fold; active compounds read high | fold change at 33 µM | shares compounds with esBAF inh | 550 tested, under 10 active | AID 743180;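 active = Bmi1 expression fold change above 6 at either tested concentration, seen in replicate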;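 note: higher fold means more Bmi1 de-repression and stronger esBAF inhibition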
A549 tox SP: A549 cell cytotoxicity. shares compounds with esBAF inh. plate reader. cell viability change % (negative = cytotoxic), % at 25 µM, hits read low. 550 tested, under 10 active. AID 743188; call rule not given here
HepG2 cytotox SP: kills or reduces viability of HepG2 cells; 550 tested, 4% active; activity change, negative = inhibition, % at 25 µM; HepG2 cytotoxicity, plate reader; active compounds read low; shares compounds with esBAF inh; in the data active = activity change below about -50%
HEK293 tox SP: cytotoxicity in HEK293 cells. 550 tested, 3% active. plate reader. activity change, negative = inhibition, % at 25 µM, hits read low. AID 743190. shares compounds with esBAF inh; in the data active = activity change below about -38%, passing the limit was not always enough
* hit, by the source's call; ? = inconclusive; . = no result given. A selection: hits, their analogues and other compounds. The true share with any hit is near 3%.

SMILES	Statin myotox sup	esBAF inh	Wnt act	MITF act	Ring1 derepress	esBAF Fgf4 qPCR	esBAF Bmi1 qPCR	A549 tox SP	HepG2 cytotox SP	HEK293 tox SP
Cc1ccc(C)c(-c2csc(-c3cccnc3)n2)c1	-14	6	4	3	.	.	.	.	.	.
COc1ccc(S(=O)(=O)Nc2ccc3c(c2)C(=O)N([C@@H](C)CO)C[C@H](C)[C@@H](CN(C)CC2CCCCC2)OCCCC[C@H](C)O3)cc1	.	4	.	.	.	.	.	.	.	.
CCCC1CCC(c2nc(-c3cccnc3)no2)CC1 (centres undefined)	8	60*	.	73	1.2	?	1.7	-3	-27	-10
O=[N+]([O-])c1ccccc1/C=N/N1CCN(Cc2ccccc2)CC1	4	?	19	58	.	.	.	.	.	.
c1ccc(-c2cnnc(N3CCCCC3)n2)cc1	.	55*	20	86*	1.2	0.94	1.6	-6	-19	-3
COc1ccc(-c2cc(C(=O)N3CCN(c4ccccc4)CC3)no2)cc1	24	60*	-3	55	1.3	0.93	1.6	4	34	-9
CCn1c(=O)c(C(=O)NCc2ccccc2)c(O)c2ccccc21	3	-1	0	2	.	.	.	.	.	.
CN(C)CCCNc1ncnc2c1c(-c1ccccc1)cn2-c1ccccc1	.	3	-8	22	.	.	.	.	.	.
Cc1ccc(Nc2cccccc2=O)cc1	2	55*	26	?	1.1	1.1	1.8	-5	-21	-9
C[C@H]1CN([C@@H](C)CO)C(=O)c2cc(NC(=O)c3ccncc3)ccc2O[C@H]1CN(C)S(=O)(=O)c1cccs1	13	4	.	.	.	.	.	.	.	.
COc1ccc(Nc2cc(C)c3c(O)cccc3n2)cc1	-62	57*	0	130*	1.4	1.2	1.2	-8	6	-13
COc1ccc(C)c2sc(=NC(=O)c3cccc(N4C(=O)CCC4=O)c3)n(C)c12	-1	76*	0	55	1.5	0.98	1.6	-9	-19	2
COc1ccc(-n2nc(C(=O)NCC(=O)N3CCN(c4ccccc4F)CC3)c3ccccc3c2=O)cc1	-14	40	15	?	1.2	?	1.6	-6	-66*	-10
Cc1ccc(S(=O)(=O)N[C@H]2CC[C@H](CCNC(=O)C3CCC3)O[C@H]2CO)cc1	-2	-3	.	.	.	.	.	.	.	.
COc1ccc2oc3cc(Cl)ccc3c(=O)c2c1	-11	80*	4	.	1.1	?	1.4	8	-30	-10
CCN1C(=O)C(=CC=CN(C)c2ccccc2)SC1=S	-8	84*	7	.	1.1	0.93	1.5	-19	-8	-10
CO[C@H]1CN(C)C(=O)c2ccc(NC(=O)C3CC3)cc2OC[C@@H](C)N(Cc2cncnc2)C[C@@H]1C	-6	0	.	.	.	.	.	.	.	.
CCCN1CCC(=O)N([C@H](CSc2ccc(C)cc2)Cc2ccccc2)CC1	-21	-15	-2	8	.	.	.	.	.	.
CCn1c(C)cc(C(=O)CN2C(=O)c3ccccc3S2(=O)=O)c1C	-2	-77	1	-68	.	.	.	.	.	.
CO[C@H]1CN(C)C(=O)c2ccc(NC(=O)NC(C)C)cc2OC[C@H](C)N(Cc2cncnc2)C[C@H]1C	7	-2	.	.	.	.	.	.	.	.
C[C@@H]1CN([C@@H](C)CO)C(=O)c2cccc(NC(=O)Nc3cccc4ccccc34)c2O[C@H]1CN(C)C(=O)NC1CCCCC1	-22	5	.	.	.	.	.	.	.	.
CC(=O)c1ccccc1NC(=O)COC(=O)c1cc(C)oc1C	-9	5	1	11	.	.	.	.	.	.
COc1ccccc1N1CCN(C(=O)Nc2cccc(Cl)c2)CC1	20	13	-2	27	.	.	.	.	.	.
O=C1CCCc2cc3c(ccc4ccccc43)cc21	1	75*	-3	43	0.84	0.81	1.2	-7	-39	16
COCC(=O)Nc1ccc2c(c1)OC[C@@H](C)N(C(=O)COC)C[C@@H](C)[C@@H](OC)CN(C)C2=O	-3	3	.	.	.	.	.	.	.	.
SMILES	Statin myotox sup	esBAF inh	Wnt act	MITF act	Ring1 derepress	esBAF Fgf4 qPCR	esBAF Bmi1 qPCR	A549 tox SP	HepG2 cytotox SP	HEK293 tox SP
CC(C)(O)c1cc2ccc(C#Cc3ccsc3)cc2c(=O)o1	2	71*	29	76	1.3	0.84	2.3	-3	-19	-11
CNC(=O)c1ccc(-c2cc3onc(-c4ccccc4)c3c(=O)n2C)cc1	9	81*	43*	96*	0.92	0.88	1.5	-10	15	-2
O=C(NC1CCCCCCC1)c1c(O)c2ccccc2[nH]c1=O	7	91*	.	100*	1.1	0.92	1.3	-6	18	-18
O=C(N/N=C/c1cnc2ccccc2n1)c1cccc(F)c1	-3	60*	9	49	1.1	1.1	1.3	4	4	3
Cc1cccc(-c2noc(Cc3ccc(Cl)cc3)n2)c1	121*	87*	-6	68	1.2	?	1.3	-6	-16	2
Cn1c(/C=C/c2ccc(Br)cc2)nc2ccccc2c1=O	34	74*	17	79	1.3	?	1.6	6	6	9
CCc1ccccc1NC(=O)c1cc(-c2cccc(O)c2)on1	3	79*	21	.	1.2	?	1.2	-17	-11	-18
c1ccc(Nc2cccc(Nc3ccccc3)n2)cc1	-44	59*	.	50	0.97	?	1.7	-5	-27	-9
C[C@@H]1CCCCO[C@@H](CN(C)C)[C@H](C)CN([C@H](C)CO)C(=O)c2cc(NC(=O)c3ccncc3)ccc2O1	-4	-1	.	.	.	.	.	.	.	.
COc1ccc(C(=O)NCCS(=O)(=O)NCCc2ccccc2)cc1	19	56*	-1	66	1.3	1.2	1.4	-1	-12	-10
CC=Cc1ccc2n(c1=O)C[C@H]1[C@H](CO)[C@@H](C(=O)NCc3ccccc3)[C@@H]2N1S(C)(=O)=O (mixture of isomers)	-10	6	.	.	.	.	.	.	.	.
C[C@@H]1CN([C@@H](C)CO)C(=O)c2cccc(NC(=O)Nc3ccccc3)c2O[C@@H]1CN(C)Cc1ccc(C(=O)Nc2ccccc2N)cc1	-115	-24	.	.	.	.	.	.	.	.
c1ccc2c(c1)oc1c(N3CCOCC3)ncnc12	.	.	.	6	.	.	.	.	.	.
CCC(=O)NNC(=O)CCC(=O)Nc1ccc(C)cc1C	3	8	-7	19	.	.	.	.	.	.
